# Experimental data published in PubChem BioAssay AID588342 (National Center for Advancing Translational Sciences (NCATS), 2011).
# About 25,000 (6.9%) of roughly 360,000 compounds were called active. Inconclusive results (about 9%) are left out. This is one part of a sample in which actives are shown more often than they occur. Values without a mark were called inactive. The call rests on the fitted dose curve; in most records, active means well fitted inhibition curve with a large enough effect; inconclusive means small, poorly fitted or top-dose-only effect; inactive means flat fitted curve, though single readings scatter.
# Biological target: Luciferin 4-monooxygenase (Photinus pyralis) (UniProt P08659)
# Assay: qHTS profiling assay for firefly luciferase inhibitor/activator using purifed enzyme and Km concentrations of substrates (counterscreen for miR-21 project); further: nearly all actives have a fitted effect of over 55% in size;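 on activity change, negative = inhibition: plate controls were vehicle for no effect and reference inhibitor for full effect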
# Details: purified FLuc, luminescence inhibition; series mostly up to 57.5 µM; activity change, negative = inhibition: at the top concentration
# Method in brief: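 Purified P. pyralis luciferase (10nM final) with 10uM D-luciferin and 10uM ATP (Km levels) in 50mM Tris acetate pH 7.5, 10mM Mg acetate, 0.01% Tween-20, 0.05% BSA; qHTS 6-point titration, ~60 µM downward; luminescence read.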
# Potency means the concentration at half of the fitted maximal effect.
# Sequence of Luciferin 4-monooxygenase (Photinus pyralis) (P08659 whole entry, looked up): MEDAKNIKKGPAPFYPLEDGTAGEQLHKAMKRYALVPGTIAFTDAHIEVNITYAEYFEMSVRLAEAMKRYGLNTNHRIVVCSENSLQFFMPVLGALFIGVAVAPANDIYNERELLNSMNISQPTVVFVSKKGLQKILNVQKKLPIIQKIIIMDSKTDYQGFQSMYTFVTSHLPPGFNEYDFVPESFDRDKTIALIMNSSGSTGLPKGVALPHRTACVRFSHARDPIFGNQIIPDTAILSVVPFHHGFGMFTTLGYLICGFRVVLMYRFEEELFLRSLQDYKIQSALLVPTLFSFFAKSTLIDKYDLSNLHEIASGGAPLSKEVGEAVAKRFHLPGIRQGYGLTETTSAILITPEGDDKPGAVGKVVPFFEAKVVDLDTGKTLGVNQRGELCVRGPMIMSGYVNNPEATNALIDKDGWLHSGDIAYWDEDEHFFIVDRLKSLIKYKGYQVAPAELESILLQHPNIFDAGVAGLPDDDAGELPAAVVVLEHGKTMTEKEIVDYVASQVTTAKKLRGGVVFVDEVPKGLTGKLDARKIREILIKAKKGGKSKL
Structure (SMILES),"activity change, negative = inhibition [%]",Potency
Cn1c(CNC(=O)C(C)(C)C)nc2ccccc21,-0.0419,
O=C(Nc1ncccc1O)c1ccc(C(=O)c2ccccc2)cc1,,26.9 µM (active)
NS(=O)(=O)c1ccc(NC(=O)COc2ccc(S(=O)(=O)NC3CCCCC3)cc2)cc1,-1.09,
O=C(Nc1ccon1)c1sc2ccccc2c1Cl,,7.57 µM (active)
CN(C(=O)CSc1nnc(C2CC2)n1C)C1CCCc2ccccc21 (stereo not given),1.86,
Cc1ccc(NC(=O)C2CCN(S(=O)(=O)c3cc(-c4noc(C)n4)ccc3C)CC2)c(C)c1,-1.93,
Cc1cccc(N2CCN(C3=C(c4ccccc4)C(=O)c4ccccc43)CC2)c1C,-7.51,
CC(=O)c1ccc(NC(=O)C2CCN(S(=O)(=O)c3c(C)noc3/C=C/c3ccc(C)cc3)CC2)cc1,1.25,
CCOc1ccc(OCC)c(Nc2nc3ccccc3n3nnnc23)c1,-4.04,
COc1ccc(N2CCN(CCNC(=O)c3nnc(Cc4c(F)cccc4Cl)o3)CC2)cc1,4.25,
Cc1ccc(NC(=S)NC2CCCC2)cc1,,10.7 µM (active)
O=C(/C=C/c1ccco1)Nc1cccc(-c2nc3ccccc3[nH]2)c1,,7.57 µM (active)
Cc1ccc(-n2c(C)cc(/C=N\NC(=O)CC(=O)NC(C)C)c2C)cc1,,13.5 µM (active)
COc1cccc(N(CC(=O)NC2CCCC2)C(=O)CCCC(=O)Nc2ccccn2)c1,0.401,
O=C(Nc1cccc(Cl)c1)c1csnn1,-14.4,
COc1cc(Nc2nc(-c3ccc(OC)c(OC)c3)nc3ccccc23)cc(OC)c1,-16.2,
CCCCN(CC)CCCNC(=O)c1nn(C)c2c1CSc1ccccc1-2,-2.58,
O=S(=O)(c1ccc(Cl)cc1)c1nnn2c1nc(NC1CCCC1)c1sccc12,-14.4,
O=C(COC(=O)C1CC2CCCC(C1)C2=O)NC(=O)c1ccccc1 (stereo not given),-6.45,
O=C(NCCc1ccccc1)c1cnc2sc(N3CCCC3)nn2c1=O,0.37,
CCOC(=O)c1sc(NC(=O)/C=C/c2ccc(C(C)C)cc2)c(C(=O)OCC)c1C,-0.567,
Cc1ccc(C)c(N2CCN(C(=O)C3CCC(CNS(=O)(=O)c4cccs4)CC3)CC2)c1 (stereo not given),1.58,
CCCc1nc2ccccc2c(C(=O)OCC(=O)c2ccc3c(c2)NC(=O)CO3)c1CC,-0.523,
CC(C)n1ncc2c(C(=O)NCc3ccccc3CN(C)C)cc(C3CC3)nc21,-2.31,
O=C(Nc1cccnc1)c1cc([N+](=O)[O-])ccc1Cl,-0.936,
CC(C)(C)OC(=O)N1CCC(c2c(C(=O)Nc3ccc4c(c3)OCO4)cnn2-c2ccccc2)CC1,-10.2,
Cc1ccc(NC(=S)NCCc2ccc(Cl)cc2)c(C)c1,-4.33,

Structure (SMILES),"activity change, negative = inhibition [%]",Potency
CC(=O)c1cccc(CN2CCC(CO)(Cc3ccccc3)CC2)c1,1.15,
O=C(CSc1ncc(S(=O)(=O)c2ccc(Br)cc2)c(=O)[nH]1)Nc1ccc2c(c1)OCCO2,,9.53 µM (active)
Cc1ccccc1N1CCN(Cc2nc(Cc3ccccc3F)no2)CC1,-9.05,
Cc1cc2c(cc1S(=O)(=O)CCC(=O)Nc1ccc(OC(F)(F)F)cc1)OCC(=O)N2,-15.7,
CCC(C)NC(=O)c1c(N)n(/N=C/c2cccs2)c2nc3ccccc3nc12 (stereo not given),,3.01 µM (active)
CCOc1ccc(CCNC(=O)c2csc3c2CCCCC3)cc1,-5.62,
COc1ccc2cc(CCl)c(Cl)nc2c1,-20.6,
CCCCCCSc1nsc(N)n1,,26.9 µM (active)
Cc1ccc(S(=O)(=O)NCCc2nnc3ccc(SCc4cccnc4)nn23)cc1,-0.515,
COC(=O)[C@@H]1C[C@H]2CC[C@H](O)C[C@H]2N1Cc1ccc(N2CCN(C)CC2)cc1,-1.08,
CCCc1cc(C(=O)N2CCCC(CO)(CCCc3ccccc3)C2)n(C)n1 (stereo not given),-2.74,
COc1ccc(NC2CCCN(C(=O)c3ccncc3)C2)cc1 (stereo not given),0.516,
CCS(=O)(=O)c1cc([N+](=O)[O-])c(Sc2ccccc2N)s1,,4.26 µM (active)
COc1ccc(-c2c(C)c3ccc(O)c(CN4CCCC4)c3oc2=O)cc1OC,-0.838,
COc1ccc(-n2nnnc2CNC(=O)c2ccc3ccccc3c2)cc1,2.8,
O=C(NCc1ccco1)c1cccn2c(=O)c3c4c(sc3nc12)CCCC4,-11.7,
CCCCc1nn2c(=O)cc(COC(=O)c3ccccc3NC(=O)C(C)(C)C)nc2s1,-3.42,
Cc1nn(Cc2ccccc2)c(C)c1C(=O)NCCCN1CCCC1=O,-2.49,
COc1ccc(NS(=O)(=O)c2cccc3nsnc23)cc1Cl,4.27,
CCOC(=O)c1ccc(-c2ccc(/C=C(\C#N)C(=O)Nc3ccc(OCC)cc3)o2)cc1,1.93,
CC(C)(C)c1cc(C(=O)N/N=C/c2ccc([N+](=O)[O-])s2)n[nH]1,-3.18,
CCOc1ccc(C(=O)Nc2ccc3nc4c(c(Nc5ccccc5OC)c3c2)CCCC4)cc1,-11.2,
O=C(O)C(c1ccccc1)N1C(=O)/C(=C\c2ccc(-c3cccc(Cl)c3)o2)SC1=S (stereo not given),2.28,
Nc1cccc(S(=O)(=O)Nc2ccc(SC(F)F)cc2)c1,-2.66,
Cc1ccc(-c2cn3cc([N+](=O)[O-])ccc3n2)cc1,,0.757 µM (active)
CC(=O)c1cccc(Nc2ccc3cc(S(=O)(=O)N4CCC(C)CC4)ccc3n2)c1,0.763,
CCn1c2c(c(=O)n3ncc(C(=O)N4CCN(c5ccccc5)CC4)c13)CN(Cc1ccc(OC)cc1)CC2,-2.48,

Structure (SMILES),"activity change, negative = inhibition [%]",Potency
C/C(=N\Nc1cccc(C(=O)O)c1)c1ccc2c(c1)Nc1ccccc1S2,,7.57 µM (active)
CCCCCCC(=O)Nc1nc(C)c(-c2csc(Nc3cc(Cl)ccc3OC)n2)s1,3.19,
CC1CCCCC1NC(=O)COC(=O)Cc1ccc(Cl)cc1 (stereo not given),-1.87,
CC1CC(C)CN(CCC(=O)Nc2ccc3c(c2)CCC3)C1 (stereo not given),2.31,
O=C(NNS(=O)(=O)c1ccc([N+](=O)[O-])cc1)C1CCCCC1,1.02,
Cc1nc2ccc(C(=O)N3CCSCC3)cc2s1,-1.24,
CCOc1ccccc1-c1cc(C(=O)N/N=C(\C)c2cccnc2)c2ccccc2n1,2.99,
O=C(Cn1cc(C(=O)c2cccs2)c2ccccc21)NCc1cccs1,,19 µM (active)
CCC(C)N(C)C1CCN(C(=S)Nc2ccc(OC)cc2)CC1 (stereo not given),-4.4,
COc1cc2c(cc1OC)CN(C(C)C(=O)Nc1cccc(S(=O)(=O)N3CCOCC3)c1)CC2 (stereo not given),5.89,
COc1ccccc1CNC(=O)CCCCn1c(=O)c2ccccc2n(CC(=O)Nc2cc(Cl)ccc2C)c1=O,4.1,
CCOC(=O)c1c(C)[nH]c(C)c1S(=O)(=O)N1CCC(C(=O)Nc2ccc(C)c(Cl)c2)CC1,2.93,
COC(=O)c1cc(OC)ccc1-c1ccc(OC)cc1,0.668,
Cc1cc(C)c(NC(=O)CN2C(=O)c3cccnc3Oc3ccc(Cl)cc32)c(C)c1,3.06,
O=C(c1cc(COc2ccc(F)cc2F)on1)N1CCOCC1,,16.9 µM (active)
C=CCC(NCc1ccco1)c1ccc(OC)cc1 (stereo not given),-1.1,
Cc1ccc(C(=O)Nc2nnc(C3=COCCO3)o2)cc1C,-6.57,
CCOC(=O)N1CCN(C(=O)COC(=O)c2cccc(S(C)(=O)=O)c2)CC1,-1.79,
CN(CC(=O)NCC(c1ccccc1)N1CCCC1)S(=O)(=O)c1ccc(Cl)cc1 (stereo not given),4.5,
COc1ccc(C(=O)N2CCN(c3ncccn3)CC2)cc1S(=O)(=O)N1CCOCC1,1.48,
COc1ccc(NC(=S)SC)cc1OC,-3.07,
Cc1nn(CC(=O)Nc2ccc(F)cc2)c(=O)c2ccccc12,-0.402,
O=C1NN(c2ccccc2)C(=O)/C1=C/c1ccc(-c2cccc(C(=O)O)c2)o1,,26.9 µM (active)
COCCN(C(=O)C(C)C)c1nnc(-c2ccc(C(C)(C)C)cc2)s1,,15.1 µM (active)
COc1ccc(S(=O)(=O)N(C)CC(=O)Nc2ccc3c(c2)OCCO3)cc1OC,-12.7,
CCOC(=O)c1c(NC(=O)c2ccc(S(=O)(=O)N(CC)CC)cc2)sc2c1CCCCC2,-3.1,
Cc1ccccc1-c1nc2scc(CCNC(=O)C(=O)Nc3ccc(F)cc3F)n2n1,0.856,

Structure (SMILES),"activity change, negative = inhibition [%]",Potency
CCC(=O)N1CCc2cc(S(=O)(=O)NC(C(=O)Nc3ccc(C(C)=O)cc3)C(C)C)ccc21 (stereo not given),3.87,
CCCCC(=O)Nc1ccc(C(=O)Nc2cc(C(F)(F)F)ccc2Cl)cc1,-0.15,
COc1ccc(-c2cc(=O)c3c(O)cc(O[C@@H]4O[C@H](CO[C@@H]5O[C@@H](C)[C@H](O)[C@@H](O)[C@H]5O)[C@@H](O)[C@H](O)[C@H]4O)cc3o2)cc1O,-3.38,
Cc1ccccc1-n1c(C)cc(/C=C2\NC(=O)NC2=O)c1C,,1.9 µM (active)
CN(C(=O)Cn1nnc(-c2ccc(F)cc2)n1)C1CCS(=O)(=O)C1 (stereo not given),3.37,
COC(=O)[C@H](CCSC)NC(=O)Nc1ccc(OC)cc1,0.815,
COc1ccc(Cl)cc1NC(=O)CSc1nc(-c2cccs2)cc(C(F)(F)F)n1,-4.96,
COc1ccc(S(=O)(=O)NCC(c2ccc(N(C)C)cc2)N2CCc3ccccc32)cc1OC (stereo not given),-2.31,
O=C1C=C(c2cccc(Cl)c2)C[C@@H](c2ccc(F)cc2)C1,-4.42,
COc1cc(N=Cc2c(O)[nH]c3ccccc23)cc(OC)c1OC,-17.8,
COc1ccc2nc(Nc3nc4cc5c(cc4s3)OCCO5)sc2c1,,9.53 µM (active)
CCCN(CCC)C(=O)Cn1c(=O)n(-c2ccc(Cl)cc2)c(=O)c2c3c(sc21)CCCCC3,4.78,
Cc1nnc(SCC(=O)N2CCN(c3ccccc3)CC2)n1-c1ccccc1,1.26,
Cc1ccc(-c2nn(-c3cccc(F)c3)cc2CNCCc2ccncc2)o1,,15.1 µM (active)
COc1cccc(C(=O)N/N=C(\C)c2cccc(NC(=O)c3ccc(F)cc3)c2)c1OC,,13.5 µM (active)
COc1ccccc1C(=O)NCCn1cc(SCc2ccccc2Cl)c2ccccc21,,inactive
CCOc1cccc(CC(=O)N2CCc3c([nH]c4ccccc34)C2c2ccc(OC)cc2)c1OCC (stereo not given),-2.95,
CC(O)c1cccc(NC(=O)Cc2cccc3ccccc23)c1 (stereo not given),-9,
CCn1c(CN2CCC(C)CC2)nc2cc(NC(=O)c3ccccc3[N+](=O)[O-])ccc21,5.45,
CSc1ccccc1NC(=O)c1cnc2sc(C)cn2c1=O,,5.36 µM (active)
O=C(COC(=O)Cn1[nH]c(=O)c2ccccc2c1=O)Nc1ncc(Cl)cc1Cl,-0.206,
O=c1c2cccnc2n(Cc2cccc(F)c2)c(=O)n1Cc1ccccc1Cl,-8.13,
COCC(=O)N=Nc1c(O)[nH]c2ccccc12,1.4,
CSCCC(NC(=O)c1ccccc1)C(=O)N1CCN(Cc2ccc(Cl)cc2)CC1 (stereo not given),4.35,
